# From PubChem BioAssay (NCATS)
# Records with an inconclusive call do not appear. The source made the active and inactive calls. Calls come from the whole dose curve; as a rule, active = well fitted curve in the direction sought with a large enough effect; inconclusive = small, poorly fitted or top-dose-only effect, or another doubt; inactive = no such curve, though single readings can be large; an effect the other way counts as inactive or inconclusive.
# What was measured:
# [1] = qHTS of pediatric cancer cell lines to identify multiple opportunities for drug repurposing: Primary screen for TC32 cells (AID 1347089); conditions: TC32 Ewing sarcoma viability, CellTiter-Glo luminescence, 48 h; series mostly up to 45.8 µM; note: nearly all actives have a fitted effect of over 60% in size
# In short: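 In the primary qHTS, MIPE compounds were tested at 11 concentrations (0.78 nM to 46 µM) and NPC compounds at 8 (0.59 nM to 46 µM) on TC32 cells for 48 h. CellTiter-Glo luminescence gave viability.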
# [2] = qHTS of pediatric cancer cell lines to identify multiple opportunities for drug repurposing: Primary screen for DAOY cells (AID 1347090); conditions: DAOY medulloblastoma viability, CellTiter-Glo luminescence, 48 h; series mostly up to 46 µM; note: nearly all actives have a fitted effect of over 55% in size
# In short: (§1)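 Viability measured as metabolically active cells via CellTiter-Glo luminescence following 48 hours of compound exposure, 11-point dilutions in confirmatory testing. 500-1,000 cells/well plated 5 hours before dosing; controls were DMSO and 2.3 µM bortezomib.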
# [3] = qHTS of pediatric cancer cell lines to identify multiple opportunities for drug repurposing: Primary screen for A673 cells (AID 1347092); conditions: A673 Ewing sarcoma viability, CellTiter-Glo ATP luminescence, 48 h; series mostly up to 46 µM; note: nearly all actives have a fitted effect of over 45% in size
# In short: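 48 h compound exposure, A673, 500-1,000 cells/well, 37 degrees C/5% CO2. MIPE: 11-point, 0.78 nM-46 µM; NPC: 8-point, 0.59 nM-46 µM (final). Readout CellTiter-Glo luminescence after 15 min RT.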
# [4] = qHTS of pediatric cancer cell lines to identify multiple opportunities for drug repurposing: Primary screen for BT-37 cells (AID 1347094); conditions: BT-37 viability, CellTiter-Glo luminescence, 48 h; series mostly up to 57.3 µM
# In short: (§2)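 Plated cells (500-1,000 per well, growth media) were allowed to settle for 5 hours, treated with compound dilutions for 48 hours, then lysed with CellTiter-Glo for 15 min at room temperature before luminescence reading.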
# [5] = qHTS of pediatric cancer cell lines to identify multiple opportunities for drug repurposing: Primary screen for U-2 OS cells (AID 1347096); conditions: U-2 OS viability, CellTiter-Glo luminescence, 48 h; series mostly up to 46 µM; note: nearly all actives have a fitted effect of over 50% in size
# In short: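 Viability after 48 h compound treatment at 37C, 500-1,000 cells/well, read as ATP luminescence with CellTiter-Glo. Primary screens used 11-point (MIPE, 0.78 nM-46 µM) or 8-point (NPC, 0.59 nM-46 µM) final concentrations; follow-up screens used 11-point dilutions.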
# [6] = qHTS of pediatric cancer cell lines to identify multiple opportunities for drug repurposing: Primary screen for Saos-2 cells (AID 1347097); conditions: Saos-2 viability, CellTiter-Glo ATP luminescence, 48 h; series mostly up to 46 µM; note: nearly all actives have a fitted effect of over 40% in size
# In short: as §2
# [7] = qHTS of pediatric cancer cell lines to identify multiple opportunities for drug repurposing: Primary screen for SK-N-MC cells (AID 1347093); conditions: SK-N-MC viability, CellTiter-Glo luminescence, 48 h; series mostly up to 46 µM
# In short: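 Metabolically active cells were quantified by ATP-dependent luminescence (CellTiter-Glo, 15 min at room temperature) following 48 h treatment. Cells had been plated at 500-1,000 per well and settled for 5 h beforehand.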
# [8] = qHTS of pediatric cancer cell lines to identify multiple opportunities for drug repurposing: Primary screen for NB-EBc1 cells (AID 1347095); conditions: NB-EBc1 neuroblastoma viability, CellTiter-Glo luminescence, 48 h; series mostly up to 46 µM
# In short: as §2
# [9] = qHTS of pediatric cancer cell lines to identify multiple opportunities for drug repurposing: Primary screen for SJ-GBM2 cells (AID 1347091); conditions: SJ-GBM2 viability, CellTiter-Glo luminescence, 48 h; series mostly up to 46 µM
# In short: as §1
# Potency is the fitted concentration of half-maximal effect.
Compound,Potency [1],Potency [2],Potency [3],Potency [4],Potency [5],Potency [6],Potency [7],Potency [8],Potency [9]
CN1CCN(c2cc(C(=O)Nc3ccc4c(c3)-c3c(c(C(N)=O)nn3-c3ccc(F)cc3)CC4)c(Cl)cn2)CC1,inactive,11800 nM (active),2350 nM (active),24300 nM (active),23500 nM (active),16600 nM (active),–,–,–
Cc1c(C)n(Cc2ccc(-c3ccccc3C(=O)O)cc2)c2ccc(C(=O)N[C@@H](C)c3ccc([N+](=O)[O-])cc3)cc12,inactive,29.6 nM (active),148 nM (active),968 nM (active),inactive,–,18.7 nM (active),–,–
CCC(=C(c1ccccc1)c1ccc(OCCN(C)C)cc1)c1ccccc1,inactive,inactive,–,–,inactive,18700 nM (active),–,–,–
CCNC(=O)Nc1ccc2ncc(Nc3ccc(C)cc3)nc2n1,1860 nM (active),37.2 nM (active),–,24300 nM (active),–,–,5.3 nM (active),–,–
CC(C)Nc1cc(C(F)(F)F)cc2nc(NC(=O)c3cccnc3)nn12,inactive,inactive,–,inactive,inactive,–,16600 nM (active),inactive,–
CCCNC(=O)Nc1ccc(Oc2ncnc3cc(OC)c(OC)cc23)cc1Cl,inactive,inactive,inactive,inactive,inactive,inactive,inactive,–,–
COc1ccc2c(c1)CC[C@@H](CN(C)CC(=O)O)[C@H]2c1ccccc1,3700 nM (active),2960 nM (active),1870 nM (active),6110 nM (active),–,2090 nM (active),1180 nM (active),662 nM (active),–
CC(C)c1cc(-c2n[nH]c(=O)n2-c2ccc3c(ccn3C)c2)c(O)cc1O,131 nM (active),–,118 nM (active),122 nM (active),–,118 nM (active),52.6 nM (active),–,118 nM (active)
O=C(C=Cc1cccnc1)NCCCCC1CCN(C(=O)c2ccccc2)CC1,4.7 nM (active),inactive,–,–,118 nM (active),–,–,11.8 nM (active),–
NC(=O)c1cccc2cn(-c3ccc([C@@H]4CCCNC4)cc3)nc12,20800 nM (active),inactive,1870 nM (active),–,inactive,–,8330 nM (active),–,–
CNC(=O)c1c(F)cccc1Nc1nc(Nc2cc3c(cc2OC)CCN3C(=O)CN(C)C)nc2[nH]ccc12,5870 nM (active),118 nM (active),93.5 nM (active),–,inactive,2090 nM (active),14.8 nM (active),332 nM (active),–
COc1cc(C)c(Sc2cnc(NC(=O)c3ccc(CNC(C)C(C)C)cc3)s2)cc1C(=O)N1CCN(C(C)=O)CC1 (configuration not stated),7390 nM (active),14800 nM (active),9350 nM (active),–,inactive,inactive,2090 nM (active),18700 nM (active),–
CS(=O)(=O)c1ccc(-c2cnc(N)c(C(=O)Nc3ccccc3)n2)cc1,inactive,inactive,–,inactive,inactive,inactive,4180 nM (active),–,–
CC(C)(C)c1cc(C(C)(C)C)c(NC(=O)c2c[nH]c3ccccc3c2=O)cc1O,inactive,inactive,inactive,inactive,inactive,–,–,–,–
Cn1cc(-c2[nH]c3cc(NC(=O)[C@H](N)C4CCCCC4)cc4c3c2C=NNC4=O)cn1,2620 nM (active),–,5900 nM (active),–,11800 nM (active),4690 nM (active),296 nM (active),590 nM (active),590 nM (active)
COc1cc(Nc2ncc(F)c(Nc3ccc4c(n3)N(COP(=O)(O)O)C(=O)C(C)(C)O4)n2)cc(OC)c1OC,inactive,–,2960 nM (active),inactive,4690 nM (active),1180 nM (active),1320 nM (active),935 nM (active),1480 nM (active)
COc1ccc(C(=O)CC2(O)C(=O)Nc3c(Cl)ccc(Cl)c32)cc1 (configuration not stated),7390 nM (active),3720 nM (active),2350 nM (active),–,inactive,2090 nM (active),1180 nM (active),418 nM (active),–
CC[C@@H]1C(=O)N(C)c2cnc(Nc3ccc(C(=O)NC4CCN(C)CC4)cc3OC)nc2N1C1CCCC1,234 nM (active),–,37.2 nM (active),172 nM (active),14800 nM (active),46.9 nM (active),59 nM (active),–,37.2 nM (active)

Compound,Potency [1],Potency [2],Potency [3],Potency [4],Potency [5],Potency [6],Potency [7],Potency [8],Potency [9]
CCCCCN(CCC12CC3CC(CC(C3)C1)C2)C(=O)NCCCc1ccncc1,inactive,–,18700 nM (active),24300 nM (active),inactive,18700 nM (active),16600 nM (active),20900 nM (active),18700 nM (active)
CC(C)(C)c1cnc(CSc2cnc(NC(=O)C3CCNCC3)s2)o1,1310 nM (active),935 nM (active),46.9 nM (active),385 nM (active),–,743 nM (active),332 nM (active),935 nM (active),–
COCCn1c2c([n+](Cc3cnccn3)c1C)C(=O)c1ccccc1C2=O,–,11.8 nM (active),5.9 nM (active),153 nM (active),118 nM (active),37.2 nM (active),11.8 nM (active),93.5 nM (active),13.2 nM (active)
C[C@H]1C[C@@H]2[C@@H]([C@@H](O)C[C@@]3(C)[C@H]2CC[C@]3(O)C(=O)CO)[C@@]2(C)C=CC(=O)C=C12,inactive,–,inactive,inactive,inactive,inactive,–,–,inactive
COc1cc2ncnc(Nc3ccc(F)c(Cl)c3)c2cc1NC(=O)C=CCN1CCCCC1,inactive,–,18700 nM (active),24300 nM (active),–,16600 nM (active),–,26400 nM (active),8330 nM (active)
Cc1cc(Nc2nc(N[C@@H](C)c3ccc(F)cc3)c(C#N)cc2F)n[nH]1,2620 nM (active),–,1180 nM (active),–,inactive,2350 nM (active),743 nM (active),662 nM (active),–
NC(=O)c1c(OCc2c(F)cc(Br)cc2F)nsc1NC(=O)NCCCCN1CCCC1,–,23500 nM (active),18700 nM (active),24300 nM (active),inactive,inactive,16600 nM (active),2640 nM (active),20900 nM (active)
COc1cccc2nc(-c3cccs3)nc(NN3C(=O)C=C(C)C3=O)c12,–,2350 nM (active),2350 nM (active),863 nM (active),1870 nM (active),–,14.8 nM (active),332 nM (active),935 nM (active)
CC1(C)CC(=O)c2c(C(F)(F)F)nn(-c3ccc(C(N)=O)c(NC4CCC(OC(=O)CN)CC4)c3)c2C1 (configuration not stated),739 nM (active),–,235 nM (active),–,–,264 nM (active),166 nM (active),296 nM (active),332 nM (active)
CC(C)c1nn(-c2c(Cl)cccc2Cl)c2nc(Cc3ccc(OCCO)cc3)[nH]c(=O)c12,–,74.3 nM (active),37.2 nM (active),96.8 nM (active),inactive,–,41.8 nM (active),93.5 nM (active),41.8 nM (active)
COc1c(N2C[C@@H]3CCCN[C@H]3C2)c(F)cc2c(=O)c(C(=O)O)cn(C3CC3)c12,–,inactive,inactive,inactive,inactive,inactive,inactive,inactive,inactive
CC(C)c1noc(N2CCC(COc3ccc(-c4ccc(S(C)(=O)=O)cc4)nc3)CC2)n1,inactive,–,–,–,inactive,–,inactive,inactive,–
Cn1c2cc(S(C)=O)sc2c2cnn(Cc3cccc(N)c3)c(=O)c21 (configuration not stated),–,inactive,inactive,inactive,inactive,–,inactive,inactive,inactive
C[C@]12CC[C@H](O)CC1=CCC1C2CC[C@]2(C)C(n3cnc4ccccc43)=CCC12 (some centres not stated),inactive,–,14800 nM (active),–,inactive,–,–,–,23500 nM (active)
COc1ccc(OC)c(-c2nnc3ccc(-c4ccc(OC)c(O[C@@H]5CCOC5)c4)nn23)c1,inactive,–,14800 nM (active),27300 nM (active),–,29600 nM (active),18700 nM (active),inactive,–
O=C(CCCCCCC(=O)Nc1ccc([C@H]2O[C@@H](CSc3nc(-c4ccccc4)c(-c4ccccc4)o3)C[C@@H](c3ccc(CO)cc3)O2)cc1)NO,–,11800 nM (active),4690 nM (active),15300 nM (active),inactive,inactive,8330 nM (active),8330 nM (active),14800 nM (active)
CCCCCCCCCC(=O)N[C@@H](Cc1c[nH]c2ccccc12)C(=O)N[C@H](CC(N)=O)C(=O)N[C@@H](CC(=O)O)C(=O)N[C@@H]1C(=O)NCC(=O)N[C@@H](CCCN)C(=O)N[C@@H](CC(=O)O)C(=O)N[C@H](C)C(=O)N[C@@H](CC(=O)O)C(=O)NCC(=O)N[C@H](CO)C(=O)N[C@@H]([C@@H](C)CC(=O)O)C(=O)N[C@@H](CC(=O)c2ccccc2N)C(=O)O[C@@H]1C,–,inactive,inactive,inactive,inactive,–,inactive,inactive,inactive
